Source: PubChem BioAssay
Activity calls are given as the source filed them. The rule behind the calls is not given here.

test: Brca1-Bard1 BiLC signal decrease – luminescence, single concentration, counter-screen for Mdm2/MdmX interaction inhibitor project, confirmation (AID 504668); conditions: Brca1/Bard1 bimolecular luciferase complementation counterscreen, at 8 µM, active compounds read high

Compound	inhibition
O=[N+]([O-])c1ccccc1C1Nc2cccc3cccc(c23)N1	26.9% (active)
Cc1ccc(/C=N/NC(=O)c2c(-c3ccccc3)noc2C)c(O)c1	31.1% (active)
Brc1ccc2ncnc(Nc3ccc(N4CCOCC4)cc3)c2c1	25.5% (active)
CCOc1cc(CNCCO)cc(Br)c1OCc1ccc(Cl)cc1Cl	25.5% (active)
O=C(/C(N=Nc1cccc([N+](=O)[O-])c1)=C(/O)c1ccc(Br)cc1)C(F)(F)F	24.9% (active)
COc1cccc(-c2sc3ccc(OC)cc3c2-c2ccc(OCCN3CCCC3)cc2)c1	27.8% (active)
Cc1cc(NC(=O)/C=C/C(=O)N(c2ccccc2C)C(C(=O)NC2CCCC2)c2ccc(F)cc2)no1 (centres undefined)	28.7% (active)
COc1ccc(C(=O)O/N=C(\N)Cc2ccc(Cl)c(Cl)c2)cc1OC	26.9% (active)
O=c1c2ccccc2nc(-c2ccc(Cl)c(Cl)c2)n1O	26.8% (active)
Cc1cc(C(=O)CCl)c(C)n1CCc1ccc(F)cc1	34.4% (active)
CCN1C(=O)C2(Nc3ccccc3-c3nc4ccccc4n32)c2cc(OC)ccc21 (centres undefined)	23.7% (active)
COc1ccc(N/N=C(/N=Nc2nc(C)cc(=O)[nH]2)c2ccccc2)cc1	30.7% (active)
CCCCC(=O)NC(c1ccco1)c1cc(Cl)c2cccnc2c1O (centres undefined)	28.6% (active)
N#CC(c1ccc(Cl)cc1)c1ccc2c(C(F)(F)F)cc(C(F)(F)F)nc2n1 (centres undefined)	24% (active)
CC(C)(C)c1cc(Cl)c(O)c(NC(=S)NC(=O)c2cccnc2)c1	35.2% (active)
CCC(=O)NC(c1cccs1)c1ccc2cccnc2c1O (centres undefined)	23.3% (active)
O=C(N/N=C/c1ccc(O)c2ncccc12)c1cccc(Br)c1	32.5% (active)
Cc1cc(Nc2cccc([N+](=O)[O-])c2)n2c(nc3ccccc32)c1C#N	30.7% (active)
Cc1cccc(NC(=O)Nc2cccc(Oc3c(F)c(F)c(F)c(F)c3F)c2)c1	32.5% (active)
O=c1c2ccccc2nc(/C=C/c2cc(Br)ccc2O)n1CCCO	26.6% (active)

Compound	inhibition
COc1ccccc1NCC(=O)N/N=C/c1c(O)ccc2ccccc12	24.6% (active)
CC(C)c1cccc(O)c(=O)c1	27.6% (active)
O=C(CCl)N1N=C(c2ccco2)CC1c1ccco1 (centres undefined)	31.2% (active)
C=CCn1c(CNc2ccc(C)cc2)nnc1SCC(=O)N/N=C/c1ccc(O)cc1O	35.6% (active)
COc1ccc2[nH]c3c(N4CCC(O)(c5cccc(C(F)(F)F)c5)CC4)ncnc3c2c1	32.1% (active)
O=C(c1ccc(Br)cc1)C(CN1CCOCC1)c1ccccc1 (centres undefined)	24.6% (active)
CCN(CC)CCCNC(=O)c1ccc2c(Cl)c3c(nc2c1)CCCC3	30.8% (active)
Cc1cccc(NC(=S)N(CCCN2CCCC2)Cc2cccn2Cc2ccc(Cl)cc2)c1	23.4% (active)
Clc1ccc(C2=Nn3c(nnc3-c3n[nH]c4c3CCC4)SC2)cc1Cl	34% (active)
Cc1ccc(CNC(=O)c2ccc3c(=O)c(O)c(-c4ccc(C)cc4)[nH]c3c2)cc1	29% (active)
Cn1ccc2cc(-c3ccc4ncnc(NCc5cccs5)c4c3)ccc21	25% (active)
O=C(Nc1ccc(Cl)c(Cl)c1)Nc1ccc(Br)cc1F	35.2% (active)
O=[N+]([O-])c1ccc2ncnc(Nc3ccc4c(c3)OCCO4)c2c1	29.6% (active)
N/C(=N\NC(=O)c1sccc1OCc1ccc(Cl)cc1Cl)c1ccccn1	35.1% (active)
O=c1c2ccccc2nc(COc2ccccc2)n1/N=C/c1ccc(O)cc1O	31% (active)
C[n+]1c2n(c3ccccc31)N=C(c1ccc(-c3ccccc3)cc1)CS2	25.5% (active)
Cc1ccc(C(C)C)c(OCc2nn(CC(=O)c3ccc(Cl)cc3)c3[n+]2CCCCC3)c1	25% (active)
O=C(NCCCO)c1c(O)c2cccc3c2n(c1=O)CCC3	24.6% (active)
Cc1sc2ncnc(N3CCC(C(=O)Nc4ccccc4C(C)(C)C)CC3)c2c1C	27.8% (active)
